Each structure is given as a SMILES string. Records with an inconclusive call do not appear. The source made the active and inactive calls. The calls were made as follows, unless noted: active = hit-call score of the fitted dose curve at least 0.9, where 1 is the maximum; inactive = score below 0.9.

Read-out in assay [1]: solute carrier (SLCO1B1), SLCO1B1 (gene 10599)
The assay can be described thus: LTEA_HepaRG_SLCO1B1: Life Technologies and Expression Analysis (LTEA) Assay for solute carrier (SLCO1B1) using HepaRG (AID 2283530). The note with it: mRNA level, 48 h; actives raise or lower the signal. Summed up: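 Gain or loss of SLCO1B1 mRNA is fitted against the 0.5% DMSO vehicle in human HepaRG liver cells treated 48 h at up to 100 uM in half-log steps. Expression comes from qRT-PCR normalized to endogenous controls.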

Read-out in assay [2]: sulfotransferase 2A1 (SULT2A1), SULT2A1 (gene 6822)
Nature of the assay: LTEA_HepaRG_SULT2A1: Life Technologies and Expression Analysis (LTEA) Assay for sulfotransferase 2A1 (SULT2A1) using HepaRG (AID 2283531). The following applies: mRNA level, 48 h; actives raise or lower the signal. Summed up: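 Cells were plated and cultured 48 h, switched to serum-free induction medium, then dosed in duplicate for 48 h (8 concentrations, max 100 uM). RNA was isolated and SULT2A1 expression measured by qRT-PCR; gain or loss of signal fitted relative to DMSO.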

Read-out in assay [3]: Transforming Growth Factor (TGFA), TGFA (gene 7039)
Nature of the assay: LTEA_HepaRG_TGFA: Life Technologies and Expression Analysis (LTEA) Assay for Transforming Growth Factor (TGFA) using HepaRG (AID 2283532). The note with it: mRNA level, 48 h; actives raise or lower the signal. In a few lines: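 Differentiated HepaRG cells exposed 48 hours in serum-free induction medium, 0.5% DMSO vehicle, 8-point half-log series from 100 uM, in duplicate. TGFA mRNA by TaqMan qRT-PCR, normalised to ACTB, GAPDH, POLR2A; bidirectional fit versus DMSO.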

Read-out in assay [4]: TIMP1, TIMP1 (gene 7076)
Nature of the assay: LTEA_HepaRG_TIMP1: Life Technologies and Expression Analysis (LTEA) Assay for TIMP1 using HepaRG (AID 2283534).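 Also: TaqMan qRT-PCR signal normalized to ACTB GAPDH and POLR2A housekeeping genes.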 The following applies: mRNA level, 48 h; actives raise or lower the signal. Summed up: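 We dosed human liver HepaRG cultures for 48 hours with up to 100 uM test chemical and measured TIMP1 expression by qRT-PCR. Activity in either direction is fitted relative to the 0.5% DMSO vehicle.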

Read-out in assay [5]: Tumor necrosis factor receptor 1 (TNFRSF1A), TNFRSF1A (gene 7132)
The assay can be described thus: LTEA_HepaRG_TNFRSF1A: Life Technologies and Expression Analysis (LTEA) Assay for Tumor necrosis factor receptor 1 (TNFRSF1A) using HepaRG (AID 2283535). The following applies: mRNA level, 48 h; actives raise or lower the signal. Summed up: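 Expression of TNFRSF1A in human HepaRG liver cells was measured by qRT-PCR 48 h after chemical dosing (maximum 100 uM). Bidirectional curve fitting used 0.5% DMSO as baseline.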

Read-out in assay [6]: Thyroid Hormone Responsive (THRSP), THRSP (gene 7069)
Nature of the assay: LTEA_HepaRG_THRSP: Life Technologies and Expression Analysis (LTEA) Assay for Thyroid Hormone Responsive (THRSP) using HepaRG (AID 2283536). The following applies: mRNA level, 48 h; actives raise or lower the signal. In a few lines:
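Differentiated HepaRG cells treated 48 h in serum-free induction medium with 8 half-log concentrations up to 100 uM (0.5% DMSO), duplicates. THRSP mRNA by TaqMan qRT-PCR normalised to ACTB, GAPDH, POLR2A; bidirectional fit versus DMSO.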

Read-out in assay [7]: Cellular tumor antigen p53 (Homo sapiens) (UniProt P04637)
Nature of the assay: LTEA_HepaRG_TP53: Life Technologies and Expression Analysis (LTEA) Assay for Tumor Protein P53 (TP53) using HepaRG (AID 2283537). The note with it: mRNA level, 48 h; actives raise or lower the signal. In a few lines:
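TP53 transcript measured by qRT-PCR, normalized to three housekeeping genes, after 48 h treatment of human HepaRG cultures with chemicals from 100 uM downward in half-log steps (0.5% DMSO vehicle, serum-free induction medium). Up- or down-regulation fitted against DMSO.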

Read-out in assay [8]: UDP glucuronosyltransferase (UGT1A1), UGT1A1 (gene 54658)
Nature of the assay: LTEA_HepaRG_UGT1A1: Life Technologies and Expression Analysis (LTEA) Assay for UDP glucuronosyltransferase (UGT1A1) using HepaRG (AID 2283538). The following applies: mRNA level, 48 h; actives raise or lower the signal. Summed up:
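HepaRG cells, 0.5% DMSO vehicle, 48 h exposure in serum-free induction medium to 8-point half-log series topping at 100 uM, in duplicate. UGT1A1 mRNA by Fluidigm qRT-PCR, normalized to ACTB/GAPDH/POLR2A; bidirectional fit versus DMSO.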

Read-out in assay [9]: UDP glucuronosyltransferase (UGT1A6), UGT1A6 (gene 54578)
Nature of the assay: LTEA_HepaRG_UGT1A6: Life Technologies and Expression Analysis (LTEA) Assay for UDP glucuronosyltransferase (UGT1A6) using HepaRG (AID 2283539). The note with it: mRNA level, 48 h; actives raise or lower the signal. Summed up:
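Endpoint is UGT1A6 transcript induction or loss in a human liver cell line, quantified by TaqMan qRT-PCR 48 h after dosing. Concentrations ran from 100 uM downward in half-log steps in 0.5% DMSO; activity was fitted in both directions versus vehicle.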

Read-out in assay [10]: X-box binding protein 1 (XBP1), XBP1 (gene 7494)
The assay can be described thus: LTEA_HepaRG_XBP1: Life Technologies and Expression Analysis (LTEA) Assay for X-box binding protein 1 (XBP1) using HepaRG (AID 2283540). The following applies: mRNA level, 48 h; actives raise or lower the signal. In a few lines:
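Human HepaRG monolayers receive test chemical for 48 h across an eight-point half-log series starting at 100 uM. XBP1 mRNA gain or loss is scored against DMSO by qRT-PCR.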

A short description of assay [11]: LTEA_HepaRG_LDH_cytotoxicity: Cytotoxicity Assessment in the Life Technologies and Expression Analysis (LTEA) Assay (AID 2283563; active = hit-call score of the fitted dose curve at least 0.9, where 1 is the maximum). In a few lines: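 Human HepaRG hepatic cells are treated with test chemicals for 48 h at up to 100 uM in 0.5% DMSO. Cytotoxicity is scored from medium LDH against the vehicle control.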
Assay [12] can be described thus: ATG_XTT_Cytotoxicity: Cytotoxicity Assessment in the Attagene TRANS-FACTORIAL HepG2 Assay (AID 2283584; active = hit-call score of the fitted dose curve at least 0.9, where 1 is the maximum). In a few lines: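 Transfect HepG2 with GAL4-UAS reporter units, dose compound, incubate 24 h, then measure viable cell number by XTT. Fit concentration response against DMSO baseline.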
Assay [13] addresses Cellular tumor antigen p53 (Homo sapiens) (UniProt P04637). The assay can be described thus: TOX21_p53_BLA_p2_ratio: Tox21 HCT-116 p53 Agonism Beta-lactamase Assay, Ratio, Phase 2 (AID 2283592; active = hit-call score of the fitted dose curve at least 0.9, where 1 is the maximum). Summed up: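 An inducible beta-lactamase reporter in HCT116 cells signals p53 pathway activation. After 16 h chemical exposure at 37C, cells load CCF4-AM substrate for 2 h at room temperature; activity is the cleaved/uncleaved emission ratio relative to DMSO.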

Assay [14] has the same target. Nature of the assay: TOX21_p53_BLA_p3_ratio: Tox21 HCT-116 p53 Agonism Beta-lactamase Assay, Ratio, Phase 3 (AID 2283596; active = hit-call score of the fitted dose curve at least 0.9, where 1 is the maximum). In a few lines: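 HCT116 p53-bla cells (4000/well) given compound in DMSO (217-fold dilution) after 5 h, incubated 16 h at 37C. CCF4-AM substrate 2 h at room temperature; 460/530 nm emission ratio, gain fitted against DMSO.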
A short description of assay [15]: TOX21_p53_BLA_p4_viability: Viability Assessment in the Tox21 HCT-116 p53 Agonism Beta-lactamase Assay, Phase 4 (AID 2283597; active = hit-call score of the fitted dose curve at least 0.9, where 1 is the maximum;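 also: hits lower the luminescence signal meaning cytotoxicity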). In a few lines: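 Compound exposure of HCT116 cells lasts 16 h at 37C, 5% CO2, with DMSO stocks diluted 217-fold. Cellular ATP is then quantified by CellTiter-Glo luminescence after 30 min at room temperature.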
The target of assay [16] is Cellular tumor antigen p53 (Homo sapiens) (UniProt P04637). The assay can be described thus: TOX21_p53_BLA_p5_ratio: Tox21 HCT-116 p53 Agonism Beta-lactamase Assay, Ratio, Phase 5 (AID 2283599; active = hit-call score of the fitted dose curve at least 0.9, where 1 is the maximum). In a few lines:
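HCT-116 p53-bla cells (4000/well) plated 5 h, dosed with compound (217-fold DMSO dilution) for 16 h at 37 C; CCF4-AM substrate 2 h at room temperature. Activity is the 460/530 nm emission ratio (405 nm excitation), fitted in gain-of-signal direction versus DMSO.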

Assay [17] in a line: TOX21_p53_BLA_p3_viability: Viability Assessment in the Tox21 HCT-116 p53 Agonism Beta-lactamase Assay, Phase 3 (AID 2283593; active = hit-call score of the fitted dose curve at least 0.9, where 1 is the maximum;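 also: cells exposed to compound for 16 h before reading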). Summed up: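 HCT116 cells, 4000/well, dosed 5 h after plating by pin transfer (217-fold dilution from DMSO stock) and incubated 16 h at 37C, 5% CO2. Viability read as ATP luminescence with CellTiter-Glo after 30 min at room temperature.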
Assay [18] in a line: TOX21_p53_BLA_p5_viability: Viability Assessment in the Tox21 HCT-116 p53 Agonism Beta-lactamase Assay, Phase 5 (AID 2283600; active = hit-call score of the fitted dose curve at least 0.9, where 1 is the maximum). In a few lines:
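Counter-readout for cytotoxicity: ATP-dependent luminescence from CellTiter-Glo, read in the beta-lactamase wells after 30 min at RT, following a 16 h compound exposure at 37C.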

Assay [19] in a line: TOX21_p53_BLA_p2_viability: Viability Assessment in the Tox21 HCT-116 p53 Agonism Beta-lactamase Assay, Phase 2 (AID 2283591; active = hit-call score of the fitted dose curve at least 0.9, where 1 is the maximum;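 also: actives lower the ATP signal meaning cytotoxicity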). Summed up:
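HCT116 p53-bla cells, 4000/well, dosed after 5 h plating (217-fold dilution of DMSO stocks) and incubated 16 h at 37C. Viability taken as cellular ATP by CellTiter-Glo luminescence after 30 min RT; signal loss marks cytotoxicity.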

Read-out in assay [20]: Transforming Growth Factor (TGFB1), TGFB1 (gene 7040)
The assay can be described thus: LTEA_HepaRG_TGFB1: Life Technologies and Expression Analysis (LTEA) Assay for Transforming Growth Factor (TGFB1) Transporter using HepaRG (AID 2283533). The note with it: mRNA level, 48 h; actives raise or lower the signal. Summed up:
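Expression change of TGFB1 in human HepaRG cells is measured after a 48 h chemical exposure, up to 100 uM in 0.5% DMSO vehicle. Curves are fitted in both directions relative to the DMSO baseline.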

Chain of Cellular tumor antigen p53 (Homo sapiens) (P04637 whole entry, looked up): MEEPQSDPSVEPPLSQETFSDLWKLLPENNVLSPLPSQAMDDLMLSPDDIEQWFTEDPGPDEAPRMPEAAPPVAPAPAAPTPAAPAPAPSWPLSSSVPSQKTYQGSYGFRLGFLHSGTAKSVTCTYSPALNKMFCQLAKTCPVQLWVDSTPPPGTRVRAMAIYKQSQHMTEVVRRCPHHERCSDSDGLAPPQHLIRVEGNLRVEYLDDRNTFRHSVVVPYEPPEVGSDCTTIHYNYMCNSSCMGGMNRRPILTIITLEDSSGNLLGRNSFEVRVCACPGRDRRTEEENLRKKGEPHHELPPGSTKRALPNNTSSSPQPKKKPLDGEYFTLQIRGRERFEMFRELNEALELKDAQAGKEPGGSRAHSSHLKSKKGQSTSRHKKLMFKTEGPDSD

Turning to `c1ccc(OP(Oc2ccccc2)Oc2ccccc2)cc1`, the result in assay [1], in assay [2], in assay [3], in assay [4], in assay [5] and in assay [6] was inactive. The call in assay [7], in [8], in assay [9], in assay [10], in [11] and in assay [12] was inactive. In addition, the outcome in assay [13], in assay [14], in assay [15] and in [16] was inactive.
In general, AC50 refers to the midpoint of the concentration-response curve, whichever way the signal moves. Regarding `Cc1ccc(N)cc1N`, the call in [1], in assay [2], in assay [3], in assay [4], in assay [5] and in assay [7] was inactive. Moreover, the molecule was called inactive in [9], in assay [10], in assay [11], in [13], in assay [17] and in assay [14]. Further, the result in assay [16] and in assay [18] was inactive. For the same molecule, the AC50 in [6] is 4.89 µM (active); in [8], 15 µM (active).
For the molecule `CCC(C)(C)c1ccc(O)cc1`, the molecule was called inactive in [1], in assay [2], in assay [3], in assay [4], in assay [5] and in assay [6]. Further, the outcome in [7], in assay [8], in assay [9], in [10], in assay [11] and in assay [12] was inactive. The call in [19], in assay [13], in [17], in [14], in assay [15] and in assay [16] was inactive. Moreover, in assay [18], the molecule was called inactive.
For the molecule `CCCCN(CCCC)N=O`, the molecule was called inactive in [1], in assay [2], in assay [3], in assay [4], in assay [5] and in assay [6]. Besides, the outcome in assay [7], in assay [8], in assay [9], in [10], in assay [11] and in [12] was inactive. Further, the molecule was called inactive in assay [19], in [13], in [17], in assay [14], in assay [15] and in [16]. Further, the result in [18] was inactive.
As to `ClC(Cl)c1ccccc1`, the call in assay [1], in assay [2], in [3], in assay [20], in assay [4] and in assay [5] was inactive. Also, the call in [6], in assay [8], in [9], in [10], in assay [11] and in [12] was inactive.
For the molecule `O=P1(N(CCCl)CCCl)NCCCO1` (centres undefined), the molecule was classed as inactive in assay [1], in assay [2], in [3], in [4], in assay [5] and in assay [6]. Further, the call in assay [7], in [8], in [9], in assay [10], in assay [11] and in [19] was inactive. The outcome in assay [13], in [14] and in assay [16] was inactive.
Consider `Cc1ccc(O)cc1C`, for which the outcome in [1], in assay [2], in [3], in assay [4], in assay [5] and in [6] was inactive. Also, the outcome in [7], in assay [8], in assay [9] and in assay [10] was inactive.
Take `CCOC(=O)c1ccccc1C(=O)OCC`: the outcome in [1], in assay [2], in assay [3], in assay [4], in assay [5] and in assay [6] was inactive. For the same molecule, the outcome in assay [7], in assay [8], in assay [9], in assay [10], in assay [11] and in assay [19] was inactive. Moreover, the result in [13], in assay [17], in assay [14], in [15] and in assay [16] was inactive.
